# Compounds with a hit are over-represented: about 28% of the library has one in this group of screens.
# CYP2C19 activ: increases human CYP2C19 enzyme activity. activation factor at 5 µM. P33261. 96,000 tested, under 10 active. recombinant CYP2C19, luciferin-H EGE luminescence; active compounds read high; 0 = fully inhibited enzyme, 1 = untreated enzyme. AID 1025;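 active = activation factor of at least 2 at 5 µM in the primary screen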;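 note: 0 = wells with 2.5 mM tranylcypromine and 1 = vehicle-only wells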
# D1 allo mod: D1 dopamine receptor (human) allosteric modulation; HEK293 D1, CRE-luciferase, dopamine EC30 potentiation; actives deviate in either direction; B-score at 10 µM; 5.9% of 58,000 active; AID 641;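 active = luminescence count or its row- and column-corrected plate score outside the 99.7% band of the plate's sample wells, on either side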
# CYP2C19 inhib: inhibitors of human CYP2C19; P33261; CYP2C19 Supersomes, luciferin-H EGE luminescence, 30 min; inhibition, % at 5 µM; 21% of 96,000 active;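 active = CYP2C19 inhibition above a set limit at 5 µM in the primary screen, cut at about 50% in these data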;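 note: plate controls were negative control wells for no effect and 2.5 mM tranylcypromine positive control for full effect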
# CYP2C9 act: CYP2C9 (human) activation; recombinant CYP2C9, luciferin-H conversion, luminescence; active compounds read high; factor 1 = untreated enzyme, 0 = blocked; activation factor at 5 µM; 1.4% of 96,000 active; AID 1024;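 active = activation factor of 2 or more for CYP2C9 at a 5 µM dose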;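 note: 0 = sulfaphenazole-blocked wells and 1 = vehicle-only wells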
# Target sequence (P11712 whole entry, looked up): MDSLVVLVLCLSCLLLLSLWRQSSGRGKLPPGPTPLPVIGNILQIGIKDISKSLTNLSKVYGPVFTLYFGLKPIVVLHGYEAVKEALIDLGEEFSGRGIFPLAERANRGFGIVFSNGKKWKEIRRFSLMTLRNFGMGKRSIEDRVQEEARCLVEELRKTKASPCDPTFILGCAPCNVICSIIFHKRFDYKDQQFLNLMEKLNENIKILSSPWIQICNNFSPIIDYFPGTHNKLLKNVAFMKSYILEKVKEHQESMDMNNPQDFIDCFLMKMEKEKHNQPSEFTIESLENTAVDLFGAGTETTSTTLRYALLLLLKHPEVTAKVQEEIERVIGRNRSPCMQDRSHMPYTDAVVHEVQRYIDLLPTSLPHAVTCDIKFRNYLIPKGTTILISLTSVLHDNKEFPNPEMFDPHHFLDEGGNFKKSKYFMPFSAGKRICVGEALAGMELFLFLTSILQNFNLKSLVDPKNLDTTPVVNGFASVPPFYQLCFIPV
# CYP2C9 inhib: inhibitors of human CYP2C9; P11712; CYP2C9 Supersomes, luciferin-H conversion, luminescence; inhibition, % at 5 µM; 20% of 96,000 active; AID 777;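 active = blocking of liver enzyme CYP2C9 beyond about 50% at 5 µM, limit read from the data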
# DAT uptake mod: changed human dopamine transporter uptake under cocaine IC80. B-score at 10 µM. LLC-PK1 hDAT cells, [14C]-dopamine uptake with cocaine IC80; actives deviate in either direction. 1.3% of 110,000 active. Q01959;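 active = Z score or B-score, a plate-position-corrected score, falls beyond the plate's 99.7% confidence bounds, in either direction; inactive = both scores lie inside the 99.7% bounds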;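 note: scored against the spread of the other compound wells on the same plate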
# D1 PAM confirm: confirmation of human D1 dopamine receptor allosteric modulators; luminescence at 10 µM; 88% of 2,200 active; shares compounds with D1 allo mod; HEK293 D1 CRE-luciferase, dopamine EC30 potentiation; active compounds read high;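 active = luminescence in either of two replicates above the same-plate mean plus 3 SD of the low-dose dopamine control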
# D1 ag no DA: activates D1 CRE-luciferase signal without dopamine present; shares compounds with D1 allo mod; HEK293 D1 CRE-luciferase, luminescence, no dopamine; active compounds read high; luminescence at 10 µM; 0.8% of 1,900 active; AID 646; in the data active = luminescence above about 3900
# Isoprot counter: counter-screen for D1 modulators: isoproterenol response in HEK293 cells. shares compounds with D1 allo mod. HEK293 D1 CRE-luciferase, isoproterenol EC30 counter-screen. calls only at 10 µM. 63% of 2,200 active;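 active = luminescence in either replicate above plate mean of wells with a partly effective reference agonist dose plus 3 SD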;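 note: isoproterenol raises cAMP through native beta-adrenoceptor Gs so signal bypasses D1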
# Starred values were filed as active, the others as inactive; i = inactive; x = not tested or not shown; + = active, no number.
SMILES,CYP2C19 activ,D1 allo mod,CYP2C19 inhib,CYP2C9 act,CYP2C9 inhib,DAT uptake mod,D1 PAM confirm,D1 ag no DA,Isoprot counter
COc1ccc(OC)c(-n2c(-c3cc(-c4ccc(F)cc4)n[nH]3)n[nH]c2=S)c1,0.6,x,35,1.1,-11,2.4,x,x,x
c1ccc(Cc2nn3c(C4COc5ccccc5O4)nnc3s2)cc1 (stereo unspecified),0.5,6*,54*,0.5,55*,-0.049,14652*,1492,+
COc1ccc(NC(=O)C23CCC(C)(C(=O)C2)C3(C)C)cc1 (stereo unspecified),0.9,-1.9,8,1,2,-0.52,x,x,x
Cc1nc(COC(=O)c2c(C)nn(-c3ccccc3)c2C)cs1,0.5,6.9*,47,0.3,69*,0.57,8048*,1512,+
CCn1c(COc2ccc(C)cc2)nnc1SCC(=O)Nc1ccc2c(c1)OCCO2,0.9,0.18,9,0.7,28,0.086,x,x,x
COc1ccc(OC)c(C2=NOC(C(=O)Nc3cccc(C(C)=O)c3)C2)c1 (stereo unspecified),0.5,3.7*,52*,2.3*,-134,0.29,9256*,1624,i
CC(C)CC(=O)Nc1ccc(N2CCOCC2)cc1,0.9,x,7,1.1,-6,-1.7,x,x,x
N#CC1=C(N)SC2(CCCCC2)SC1c1ccccc1 (stereo unspecified),0.7,3.2*,35,0.9,9,-0.56,6560*,x,+
CCn1cc(C(=O)OCc2ccccc2)c(=O)c2ccc(C)nc21,0.9,5.9*,10,1.1,-5,1.3,9156*,1600,i
O=C(NCc1ccc2c(c1)OCO2)C1COc2ccccc2O1 (stereo unspecified),x,x,x,x,x,-0.59,x,x,x
O=C(c1cc(-c2ccco2)on1)N1CCN(C(c2ccccc2)c2ccccc2)CC1,0.9,-0.4,6,0.6,44,0.77,x,x,x
O=C(C(Cc1ccccc1)NS(=O)(=O)c1cccc2cccnc12)N1CCc2ccccc21 (stereo unspecified),0.9,x,13,0.7,31,0.37,x,x,x
c1ccc(-c2nc3nonc3nc2-c2ccccc2)cc1,0.3,6.8*,66*,0.8,24,x,6860*,1656,i
CCC(OC(=O)c1ccco1)C(=O)NCc1ccc(C)cc1 (stereo unspecified),0.8,-0.66,23,0.7,28,0.035,x,x,x
COc1ccc(S(=O)(=O)N(CC(=O)O)c2ccccn2)cc1,1.1,x,-14,1.2,-15,-0.67,x,x,x
CCOC(=O)c1ccc2nc(NC(=O)C(C)C)sc2c1,x,5.4*,x,x,x,0.55,7532,1532,i
COc1ccc(-c2nn(C)c(=O)c3ccccc23)cc1NC(=O)Cn1nc(C)c2ccccc2c1=O,0.7,8.6*,30,0.4,58*,2.1,19816*,1720,+
COc1cc2[nH]c(=S)n(C3CCCC3)c(=O)c2cc1OC,0.9,2.9*,14,0.8,21,0.18,13356*,1768,i
Oc1ccc(-c2nc3cnccn3c2Nc2ccc3c(c2)OCCO3)cc1,0,2.8*,98*,0,96*,x,9088*,1484,+
COc1cccc(CNc2ccc(S(=O)(=O)Nc3nccs3)cc2)c1O,1.1,12*,-14,1.8,-80,-0.29,14616*,1520,+
COC(=O)c1ccc(COC(=O)c2ccc(-n3cnnn3)cc2)o1,0.9,6*,14,0.4,64*,-0.024,5052,x,i
CCOCCn1c(C(C)O)nc2ccccc21 (stereo unspecified),x,x,x,x,x,-1.3,x,x,x
CCn1c(COc2ccccc2)nnc1SCc1ccc(C#N)cc1,0.8,x,22,0.8,17,0.77,x,x,x
O=C(CSc1nc(-c2ccco2)cc(C(F)(F)F)n1)NCCc1ccccc1,0.8,-0.77,16,0.7,30,0.024,x,x,x
CCOC(=O)CC(=O)Nc1ccc(C(=O)OCC)cc1,0.7,4.5*,27,0.8,25,-0.41,6944,1692,i
SMILES,CYP2C19 activ,D1 allo mod,CYP2C19 inhib,CYP2C9 act,CYP2C9 inhib,DAT uptake mod,D1 PAM confirm,D1 ag no DA,Isoprot counter
CC1(C)Cc2c(sc3c2c(=N)n(Cc2ccco2)c(=O)n3Cc2ccc(F)cc2)CO1,0.9,23*,10,0.8,24,0.82,17584*,1640,+
Clc1cccc(Cc2nn[nH]n2)c1,x,x,x,x,x,-0.52,x,x,x
CNC(=O)c1cc(Nc2nnc(C)c3ccccc23)ccc1OC,1.2,x,-24,1,1,-0.28,x,x,x
CCOC(=O)c1c(C(C)(C)C)oc2ccc(O)cc12,0.7,x,32,0.9,6,-0.9,x,x,x
CCOC(=O)N1CCN(C(=O)Cn2ccc3c(OC)cccc3c2=O)CC1,x,x,x,x,x,-0.14,x,x,x
CC1CCc2nc(NCCO)nc(C(F)(F)F)c2C1 (stereo unspecified),1,7.5*,2,1,0,-0.35,13160*,1232,+
O=C(O)COc1ccccc1O,1,0.047,-4,1.1,-8,0.94,x,x,x
N#Cc1c(-c2ccco2)cc(-c2ccccn2)nc1N,0.7,6.5*,31,0.6,37,0.43,12544*,1548,+
COc1cc(N/C(=N/S(=O)(=O)c2ccccc2)c2ccccc2)ncn1,1.1,6.4*,-7,0.9,8,0.16,14612*,1720,i
CCOc1ccc(S(=O)(=O)NCc2ccc(F)cc2)c2cccnc12,0.5,10*,51*,1.2,-22,-2.7,10944*,x,+
COc1cccc(Cn2nnc3c(=O)[nH]c(C4CCCN(C(=O)c5ccccc5Cl)C4)nc32)c1 (stereo unspecified),0.6,3*,39,0.2,83*,1.5,9972*,x,+
COC(C[C@H](O)[C@H](C)[C@@H](O)COCc1ccccc1)OC,x,x,x,x,x,-0.03,x,x,x
CCN(CC)S(=O)(=O)c1cc(C(=O)NC2=NCCS2)ccc1Cl,0.8,x,19,0.7,28,1.5,x,x,x
O=C(CN(CCc1ccccc1)C(=O)CNS(=O)(=O)c1ccccc1)NCc1ccco1,0.8,-0.35,20,0.9,10,-0.05,x,x,x
O=c1c2c(-c3ccco3)csc2nc(SCc2cn3cccnc3n2)n1-c1ccccc1,0.5,8.4*,53*,0,97*,-0.016,15872*,1792,+
COc1ccc(S(=O)(=O)N(C)CC(=O)N2CCN(c3ccc(F)cc3)CC2)cc1OC,0.9,x,11,1.6,-62,0.19,x,x,x
COc1ccccc1CN1CC(C(=O)NCc2cccnc2)CC1=O (stereo unspecified),0.9,1.6,8,1,1,-0.49,x,x,x

# Source: PubChem
